High-throughput results deposited in PubChem BioAssay by National Center for Advancing Translational Sciences (NCATS).
Hits are enriched below; roughly 11% of the tested compounds scored in any of these assays.
G9a block = inhibitors of human histone lysine methyltransferase G9a; Q96KQ7; G9a H3K9 monomethylation, AlphaScreen, 2 h; Potency, µM (series often up to 102 µM), without a hit: at the highest dose activity, negative = inhibition, hits mostly inhibitors; actives 8.8% (n = 350,000); further: potency means the concentration at half of the fitted maximal effect; nearly all actives have a fitted effect of over 75% in size
Target sequence (Q96KQ7 913-1193 limits assumed): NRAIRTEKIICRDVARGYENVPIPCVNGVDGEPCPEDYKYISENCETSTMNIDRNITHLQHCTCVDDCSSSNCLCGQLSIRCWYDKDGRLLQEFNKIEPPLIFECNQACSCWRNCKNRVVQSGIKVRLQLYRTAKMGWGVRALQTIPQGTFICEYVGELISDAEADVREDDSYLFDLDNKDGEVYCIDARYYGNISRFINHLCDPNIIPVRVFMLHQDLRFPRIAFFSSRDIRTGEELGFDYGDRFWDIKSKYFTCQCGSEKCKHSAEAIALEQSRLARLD
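Compounds were preincubated with 20 nM G9a for 15 min, after which biotinylated H3K9 peptide (500 nM) and SAM (20 uM) started a 2 h room-temperature reaction. Monomethylated product was quantified by antibody-based AlphaScreen chemiluminescence.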
Tau fibril ThT = blocks human tau fibril formation measured by thioflavin T; recombinant tau K18 P301L, heparin-induced fibrillization, ThT fluorescence; P10636; Potency, µM (highest dose often 57.4 µM), inactives show top-dose activity, negative = inhibition, hits mostly inhibitors; actives 2.1% (n = 270,000); further: potency means the concentration at half of the fitted maximal effect; nearly all actives have a fitted effect of over 55% in size
Target sequence (P10636 561-689 P618L limits assumed): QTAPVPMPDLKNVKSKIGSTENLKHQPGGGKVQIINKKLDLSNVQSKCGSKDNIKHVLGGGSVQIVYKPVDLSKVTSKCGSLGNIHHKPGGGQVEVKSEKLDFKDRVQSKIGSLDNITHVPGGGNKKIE
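Fibril formation assay: tau K18 P301L at 15 uM with trace Alexa 594 label, heparin inducer 20 uM, pH 7 sodium acetate buffer, 37 C for 6 hr; endpoint ThT signal.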
Tau fluor counter = counter-screen for tau fibril formation inhibitors | Potency, µM (highest dose often 57.7 µM), without a hit: at the top dose activity change, negative = decrease | tau K18 P301L Alexa594 fluorescence, heparin fibrillization | AID 1463 | actives 0.93% (n = 280,000); further: potency means the concentration at half of the fitted maximal effect; nearly all actives have a fitted effect of over 55% in size
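Human tau K18 P301L (15 uM unlabeled, 0.24 uM Alexa 594-labeled) in 100 mM sodium acetate pH 7 with 20 uM heparin, 6 hr at 37 C. ThT 30 uM added, 1 hr ambient; Alexa 594 FP and total fluorescence read at 555/632 nm.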
Sfp inh = inhibitors of Bacillus subtilis Sfp phosphopantetheinyl transferase. Q9F4F7. actives 3.5% (n = 310,000). Biochemical Sfp PPTase activity, qHTS. AID 1490. Potency, µM, without a hit: largest response in the series, negative = inhibition, hits mostly inhibitors;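 further: the enzyme is Sfp with the accession as filed and its product quenches rhodamine fluorescence; potency means the concentration at half of the fitted maximal effect; 0% = enzyme reaction without inhibitor and -100% = no enzyme wells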
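Compounds were incubated with enzyme (final 15 nM) for 15 min at room temperature before substrate addition started the reaction. Fluorescence at 525 nm excitation, 598 nm emission was recorded immediately and after 30 minutes.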
FBPA coupling cs = inhibits coupling enzyme system, counter-screen for aldolase hits. coupling enzyme system counterscreen, AmpLite Red fluorescence. activity change, negative = inhibition, % at 58.2 µM, hits read low. actives 0.67% (n = 290,000). AID 2472; in the data active means activity change below about -30%
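Counterscreen lacking aldolase: glyceraldehyde-3-phosphate coupling-enzyme reagent preincubated 10 min at RT with compound (at 57.5 uM final), then substrate/coupling system with AmpLite Red added; fluorescence read at 525/598 nm after 20 min RT.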
Tau FP inhib = inhibitors of human tau fibril formation; P10636; K18 P301L tau heparin fibrillization, Alexa594 FP, 6 h; Potency, µM (titrated, usually from 57.7 µM), for inactives: at the highest dose activity, negative = inhibition, usual class: inhibitors; actives 0.39% (n = 280,000); AID 1468; further: potency means the concentration at half of the fitted maximal effect; nearly all actives have a fitted effect of over 55% in size
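Compound effects on tau fibrillization are measured by Alexa 594 fluorescence polarization (ex 555, em 632 nm). K18 P301L tau is used at 15 uM with 0.24 uM labeled tracer, and 20 uM heparin induces aggregation over 6 hr at 37 C.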
* hit, by the source's call; ? = inconclusive; . = no result given; [ ] = dose if it differs, or a comment. Unless noted, the call rests on the fitted dose curve; in most records, active means well fitted curve in the direction sought with a large enough effect; inconclusive means small, poorly fitted or top-dose-only effect, or another doubt; inactive means no such curve, though single readings can be large; an effect the other way counts as inactive or inconclusive. Unless noted, on the % scale 0 is the no-effect control and ±100 the full control effect.

SMILES	G9a block	Tau fibril ThT	Tau fluor counter	Sfp inh	FBPA coupling cs	Tau FP inhib
Cc1ccc(S(=O)(=O)Cc2ccc(C(=O)O)o2)cc1	12.6µM*	-10.2%	-10.1%	-3.3%	0.6	-5.5%
O=C(CNc1cc(S(=O)(=O)N2CCOCC2)ccc1NCC1CCCO1)Nc1ccc(F)c(F)c1 (centres undefined)	?	.	.	-1.0%	.	.
CCc1cccc(CC)c1NC(=O)CN1CCN(c2ccccc2)CC1	28.2µM*	-1.1%	-4.4%	?	2.5	-4.3%
Nc1ncc(Br)cc1N=Cc1ccccc1	?	?	-8.5%	79.4µM*	-47.8*	-4.2%
C[C@H]1COC(=O)O1	.	.	.	31.5%	-2.9	.
CCc1ccc(NC(=S)NNC(=O)c2ccccc2OC(F)F)cc1	12.6µM*	-9.6%	-5.9%	9.6%	0.1	0.6%
CCc1ccc(-n2c(Cn3nc(C(F)(F)F)cc3C)n[nH]c2=S)cc1	?	-0.5%	-9.6%	-20.7%	0.0	5.6%
CC1=C(C)CS(=O)N(c2ccc(S(N)(=O)=O)cc2)C1 (centres undefined)	?	?	-0.7%	25.1µM*	-1.4	?
CCc1ccc(NC(=O)Cn2c(=O)n(CCC(=O)NCCc3ccc(OC)c(OC)c3)c(=O)c3ccccc32)cc1	2.4%[59 µM]	-3.1%	-8.0%	.	.	?
CC(=O)N1CCN(c2ccc(Nc3nc(C)nc4c3oc3ccccc34)cc2)CC1	?	8.91µM*	?	5.8%	-8.6	2.1%
COc1cccc(-c2nn(-c3ccccc3)cc2C(=O)Nc2nccs2)c1	-3.5%[12.7 µM]	-9.6%	?	6.9%	-0.7	28.2µM*
COc1ccc(OC)c(NC(=O)C2C3CCC(C3=C(C)C)C2C(=O)O)c1 (centres undefined)	8.91µM*	-14.6%	-7.1%	39.8µM*	-11.3	8.2%
c1ccc2[nH]c(SCc3cn4cccnc4n3)nc2c1	14.1µM*	-10.2%	-5.7%	-12.8%	-1.2	-13.0%
COC(=O)C1=C(O)/C(=C\c2cc(C)n(-c3ccccc3F)c2C)N=C1C	?	?	-15.7%	4.3%	3.9	-2.7%
CCNc1ncc2nc(-c3ccccc3)c(=O)n(Cc3ccc(F)cc3)c2n1	19.7%[12.7 µM]	.	.	6.0%	2.2	.
O=C(CSc1ccc(Br)cc1)NCC1CCCO1 (centres undefined)	39.8µM*	5.3%	-0.7%	10.0%	3.3	-0.7%
CN1CCN(CCCNC(=O)Nc2ccc([N+](=O)[O-])cc2)CC1	?	.	.	3.4%	4.1	.
CC(C(=O)O)N1C(=O)/C(=C/C=C/c2ccco2)SC1=S (centres undefined)	3.16µM*	8.91µM*	?	50.1µM*	.	?
CCN1CCN(CC(=O)Nc2c(OC)cccc2OC)CC1	39.8µM*	.	.	79.4µM*	0.3	.
O=C(O)CN1C(=O)/C(=C\C(Br)=C\c2ccccc2)SC1=S	40.9%[0.501 µM]	.	.	56.2µM*	-19.9	.
S=c1[nH]nc(COc2ccccc2)n1/N=C/C=C/c1ccccc1	1.58µM*	?	-15.2%	-12.8%	4.5	-5.2%
C#CCOCCOCCOCCNc1nc(N2CCN(C(=O)[C@H](Cc3ccc(O)cc3)n3cc(CCO)nn3)CC2)nc(N2CCN(C(=O)[C@H](Cc3ccc(O)cc3)n3cc(CCO)nn3)CC2)n1	35.5µM*	-11.3%	-1.2%	13.4%	0.7	1.6%
c1ccc(-c2nc(-c3ccccn3)no2)cc1	-1.5%[59 µM]	-2.2%	4.8%	-5.6%	0.7	10.8%
CN(Cc1cnccn1)Cc1ccccc1OCC(O)CN1CCc2ccccc2C1 (centres undefined)	.	-9.6%	-10.2%	-15.3%	0.1	0.6%
Cc1ccc(C(=O)Nc2cccnc2)cc1NC(=O)c1ccco1	-3.0%[59 µM]	-5.1%	-2.6%	14.9%	0.6	5.4%
SMILES	G9a block	Tau fibril ThT	Tau fluor counter	Sfp inh	FBPA coupling cs	Tau FP inhib
COC(=O)c1ccc(C(=O)OC)c(NC(=O)/C=C/C(=O)O)c1	?	-15.0%	-6.6%	39.8µM*	5.5	-5.6%
O=C1CC(Nc2ccc(N3CCOCC3)cc2)C(=O)N1c1ccccc1F (centres undefined)	8.91µM*	14.1µM*	-27.4%	50.1µM*	-1.9	-5.4%
C1=CC(c2cc3ccccc3o2)OC(CCc2ccccc2)C1 (centres undefined)	.	.	.	-8.7%	-1.7	.
CSc1cccc(NC(=O)CN(C)S(=O)(=O)c2ccc3c(c2)n(C)c(=O)c(=O)n3C)c1	1µM*	-6.5%	-5.6%	.	.	-5.3%
CC(=O)Oc1ccc(-n2c(=O)c3ccccc3c3ccccc3c2=O)cc1	-33.9%	-8.6%	5.8%	20.1%	0.3	3.9%
Cc1n(-c2ccccc2)c2ccc(Cl)cc2[n+]1CCO	8.91µM*	2.7%	5.1%	-9.4%	3.9	-0.9%
Clc1nssc1=Nc1ccc(Br)cc1	3.16µM*	12.6µM*	-25.1%	10µM*	2.4	?
Cc1ccc(C(OCC(O)CNC(CO)C(O)c2ccc([N+](=O)[O-])cc2)c2ccccc2)cc1 (centres undefined)	12.6µM*	.	.	-21.9%	4.9	.
COc1cc(NC(=O)c2nn(-c3ccc(F)cc3)c(=O)n(C)c2=O)cc(OC)c1OC	13.7%[59 µM]	0.7%	1.4%	.	.	3.4%
O=C(Nc1ccncc1)c1ccc(Cl)c(S(=O)(=O)N2CCCCC2)c1	-9.8%[0.501 µM]	.	.	.	.	.
COc1ccc(F)cc1C(=O)C1CCCN(C(=O)c2ocnc2C)C1 (centres undefined)	.	8.0%	5.7%	-7.9%	3.7	5.1%
Oc1cccc(C(=S)N2CCN(Cc3ccccc3)CC2)c1	?	-13.7%	-12.6%	?	4.6	-0.8%
CC1C(=O)N2CCCc3cc(S(=O)(=O)N(C)c4ccccc4)cc1c32 (centres undefined)	.	.	.	-18.1%	.	.
Cc1cccc(N/N=C(\C(N)=O)C2=NC(C)(C)Cc3ccccc32)c1	44.7µM*	?	?	-19.4%	-1.1	10.8%
CC(=O)Nc1ccc(C(=O)N/N=C/c2ccc(F)cc2)cc1	15.1%	-6.9%	1.7%	-9.0%	0.7	-4.3%
COC(=O)C(NS(=O)(=O)c1ccc(C)cc1)c1ccccc1 (centres undefined)	0.4%	-4.4%	-3.6%	4.9%	0.4	-5.7%
OCCCc1nc2n(n1)C(c1ccccc1Cl)C=C(c1cccs1)N2 (centres undefined)	?	17.3%	-0.8%	50.1µM*	-7.6	8.0%
O=C1Nc2c(ccc(Cl)c2Cl)C(=O)C1(F)c1ccccc1 (centres undefined)	44.7µM*	?	-29.5%	-9.7%	2.4	?
CC(C)(C)C1CCC(=NNC(=O)C(=O)NCc2ccco2)CC1 (centres undefined)	20µM*	-7.3%	-6.6%	2.8%	2.7	-0.6%
CCCOc1ccc(CNC(=O)CCCN2C(=O)CSc3c2c(C)nn3-c2ccccc2)cc1	11.1%[59 µM]	?	-7.1%	.	.	9.0%
CS(=O)(=O)N1CCN(C(=O)NC2CCCCC2)CC1	2.9%	-9.7%	-7.6%	7.7%	-1.4	-5.0%
